Tests used:
Test in all cases: DAPPL (digital affinity profiling via proximity ligation, sequencing); 10 mM Tris-HCl pH 7.5, 50 mM NaCl, 1 mM DTT, 4% glycerol, room temperature, 30 min; GST-TFs on glutathione beads, 16-mer random dsDNA library, 0.1% formaldehyde crosslink after washing; high values mean tight binding
Conditions in all cases: protein: recombinant; tags: N-terminal GST; dsDNA, one strand shown
[1] = biological target: T1, GABPA (Homo sapiens, UniProt Q06546 1-454)
T1 sequence: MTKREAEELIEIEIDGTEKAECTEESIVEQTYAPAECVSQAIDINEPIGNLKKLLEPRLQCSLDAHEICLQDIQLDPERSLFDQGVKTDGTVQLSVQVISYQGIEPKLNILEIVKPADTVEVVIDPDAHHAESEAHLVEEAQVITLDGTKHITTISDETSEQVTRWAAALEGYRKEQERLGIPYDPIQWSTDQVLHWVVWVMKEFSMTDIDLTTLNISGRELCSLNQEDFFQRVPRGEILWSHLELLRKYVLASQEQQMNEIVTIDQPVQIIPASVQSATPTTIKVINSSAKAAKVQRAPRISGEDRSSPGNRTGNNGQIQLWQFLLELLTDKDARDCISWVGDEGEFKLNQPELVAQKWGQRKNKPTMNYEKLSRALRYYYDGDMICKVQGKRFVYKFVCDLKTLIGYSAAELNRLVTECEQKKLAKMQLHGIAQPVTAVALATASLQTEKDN
Summary of the method: (§1)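 Human transcription factors were made in yeast as GST fusions, captured on glutathione beads and barcoded with DNA. With a tag-only sample included, the pool was incubated with 200 nmole of a random double-stranded 16-mer DNA library in Tris/NaCl/DTT/glycerol buffer at room temperature for 30 min, then crosslinked with 0.1% formaldehyde after washing, ligated by proximity, amplified and sequenced. For binding signal, each hexamer's read frequency for a factor is divided by its frequency for the tag-only sample.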

[2] = biological target: T2, ERG (Homo sapiens, UniProt P11308 1-479)
T2 sequence: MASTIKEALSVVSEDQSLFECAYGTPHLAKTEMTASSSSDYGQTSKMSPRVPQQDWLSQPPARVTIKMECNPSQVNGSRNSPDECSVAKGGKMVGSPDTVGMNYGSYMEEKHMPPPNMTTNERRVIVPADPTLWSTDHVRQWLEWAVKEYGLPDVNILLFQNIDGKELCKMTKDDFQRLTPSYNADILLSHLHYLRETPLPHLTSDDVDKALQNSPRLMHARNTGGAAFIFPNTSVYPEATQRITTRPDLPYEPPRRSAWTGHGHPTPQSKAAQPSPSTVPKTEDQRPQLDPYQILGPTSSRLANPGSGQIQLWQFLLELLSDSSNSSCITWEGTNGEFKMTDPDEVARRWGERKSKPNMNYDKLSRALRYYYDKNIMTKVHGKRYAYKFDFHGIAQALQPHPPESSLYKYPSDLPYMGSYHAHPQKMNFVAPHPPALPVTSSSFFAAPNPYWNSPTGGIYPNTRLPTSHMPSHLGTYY
Summary of the method: as §1

[3] = biological target: ELF1 (Homo sapiens, UniProt P32519 1-619)
Sequence of ELF1 (P32519 whole entry): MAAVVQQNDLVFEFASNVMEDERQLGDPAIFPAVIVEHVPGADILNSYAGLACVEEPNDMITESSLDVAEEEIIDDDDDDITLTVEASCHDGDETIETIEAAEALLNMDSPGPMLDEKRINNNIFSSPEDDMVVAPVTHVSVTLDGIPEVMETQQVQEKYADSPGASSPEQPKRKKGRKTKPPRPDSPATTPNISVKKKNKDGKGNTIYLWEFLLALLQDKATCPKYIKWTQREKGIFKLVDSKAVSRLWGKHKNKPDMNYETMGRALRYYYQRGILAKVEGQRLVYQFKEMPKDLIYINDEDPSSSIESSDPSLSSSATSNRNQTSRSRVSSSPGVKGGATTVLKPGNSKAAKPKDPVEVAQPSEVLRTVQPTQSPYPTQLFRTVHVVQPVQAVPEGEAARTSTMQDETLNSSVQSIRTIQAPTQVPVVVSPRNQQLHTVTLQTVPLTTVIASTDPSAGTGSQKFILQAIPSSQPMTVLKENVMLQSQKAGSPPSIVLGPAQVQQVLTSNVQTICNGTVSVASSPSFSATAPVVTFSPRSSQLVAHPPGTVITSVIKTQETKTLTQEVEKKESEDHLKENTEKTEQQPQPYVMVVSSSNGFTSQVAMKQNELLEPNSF
Summary of the method: as §1

[4] = biological target: T3, EHF (Homo sapiens, UniProt Q9NZC4 1-300)
T3 sequence: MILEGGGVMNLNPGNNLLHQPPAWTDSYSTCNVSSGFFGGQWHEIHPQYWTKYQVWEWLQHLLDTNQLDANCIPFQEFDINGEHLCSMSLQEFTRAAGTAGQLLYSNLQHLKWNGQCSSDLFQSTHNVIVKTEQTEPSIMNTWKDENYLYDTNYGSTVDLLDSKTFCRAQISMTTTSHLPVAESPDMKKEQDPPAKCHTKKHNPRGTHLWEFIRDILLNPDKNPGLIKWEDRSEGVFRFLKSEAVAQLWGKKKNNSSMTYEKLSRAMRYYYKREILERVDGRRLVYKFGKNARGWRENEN
Summary of the method: as §1

[5] = biological target: SPIB (Homo sapiens, UniProt Q01892 1-262)
Sequence of SPIB (Q01892 whole entry): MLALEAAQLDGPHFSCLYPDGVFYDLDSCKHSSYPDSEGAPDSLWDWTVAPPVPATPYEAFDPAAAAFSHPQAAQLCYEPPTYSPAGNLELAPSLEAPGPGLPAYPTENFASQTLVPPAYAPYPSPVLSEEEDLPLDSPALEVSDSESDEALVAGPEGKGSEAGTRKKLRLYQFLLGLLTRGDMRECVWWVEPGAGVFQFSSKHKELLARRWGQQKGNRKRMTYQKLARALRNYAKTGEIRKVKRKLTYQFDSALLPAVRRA
Summary of the method: as §1

[6] = biological target: T4, ELK3 (Homo sapiens, UniProt P41970 1-407)
T4 sequence: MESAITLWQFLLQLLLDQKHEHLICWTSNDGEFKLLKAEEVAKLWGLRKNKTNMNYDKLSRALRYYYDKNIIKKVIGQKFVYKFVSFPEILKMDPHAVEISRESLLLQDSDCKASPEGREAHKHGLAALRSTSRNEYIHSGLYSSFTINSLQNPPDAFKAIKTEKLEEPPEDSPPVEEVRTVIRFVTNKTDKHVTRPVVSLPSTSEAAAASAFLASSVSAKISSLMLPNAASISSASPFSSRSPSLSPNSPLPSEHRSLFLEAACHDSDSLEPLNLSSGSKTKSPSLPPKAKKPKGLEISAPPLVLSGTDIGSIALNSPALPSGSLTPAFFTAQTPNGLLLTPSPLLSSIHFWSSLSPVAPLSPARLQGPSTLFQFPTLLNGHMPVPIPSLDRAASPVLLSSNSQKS
Summary of the method: as §1

[7] = biological target: T5, SPIC (Homo sapiens, UniProt Q8N5J4 1-248)
T5 sequence: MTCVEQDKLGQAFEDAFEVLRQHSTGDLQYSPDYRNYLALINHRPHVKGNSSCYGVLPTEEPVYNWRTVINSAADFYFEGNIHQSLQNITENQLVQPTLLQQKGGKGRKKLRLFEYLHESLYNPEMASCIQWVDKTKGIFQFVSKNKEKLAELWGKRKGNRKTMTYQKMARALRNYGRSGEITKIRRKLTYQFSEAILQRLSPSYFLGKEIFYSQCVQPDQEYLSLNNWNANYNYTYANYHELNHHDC
Summary of the method: as §1

[8] = biological target: ELF4 (Homo sapiens, UniProt Q99607 1-663)
Sequence of ELF4 (Q99607 whole entry): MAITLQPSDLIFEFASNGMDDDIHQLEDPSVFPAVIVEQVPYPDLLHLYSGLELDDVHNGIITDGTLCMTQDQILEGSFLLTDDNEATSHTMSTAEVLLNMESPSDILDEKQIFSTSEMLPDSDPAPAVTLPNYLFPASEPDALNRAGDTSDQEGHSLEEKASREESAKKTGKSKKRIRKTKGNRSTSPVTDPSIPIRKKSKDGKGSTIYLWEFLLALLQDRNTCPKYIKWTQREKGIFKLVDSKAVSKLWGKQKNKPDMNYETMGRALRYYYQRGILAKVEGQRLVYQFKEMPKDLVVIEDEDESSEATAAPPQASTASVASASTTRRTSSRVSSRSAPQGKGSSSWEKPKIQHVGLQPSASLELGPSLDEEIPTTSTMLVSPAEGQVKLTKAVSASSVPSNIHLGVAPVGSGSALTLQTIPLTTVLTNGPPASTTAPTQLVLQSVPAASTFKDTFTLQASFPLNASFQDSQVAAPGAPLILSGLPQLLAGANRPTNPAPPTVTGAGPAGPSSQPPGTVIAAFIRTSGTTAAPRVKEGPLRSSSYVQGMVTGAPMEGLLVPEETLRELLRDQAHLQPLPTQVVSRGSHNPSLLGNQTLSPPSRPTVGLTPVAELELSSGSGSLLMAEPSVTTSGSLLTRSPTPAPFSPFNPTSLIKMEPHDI
Summary of the method: as §1

[9] = biological target: T6, ELK4 (Homo sapiens, UniProt P28324-2 1-405)
T6 sequence: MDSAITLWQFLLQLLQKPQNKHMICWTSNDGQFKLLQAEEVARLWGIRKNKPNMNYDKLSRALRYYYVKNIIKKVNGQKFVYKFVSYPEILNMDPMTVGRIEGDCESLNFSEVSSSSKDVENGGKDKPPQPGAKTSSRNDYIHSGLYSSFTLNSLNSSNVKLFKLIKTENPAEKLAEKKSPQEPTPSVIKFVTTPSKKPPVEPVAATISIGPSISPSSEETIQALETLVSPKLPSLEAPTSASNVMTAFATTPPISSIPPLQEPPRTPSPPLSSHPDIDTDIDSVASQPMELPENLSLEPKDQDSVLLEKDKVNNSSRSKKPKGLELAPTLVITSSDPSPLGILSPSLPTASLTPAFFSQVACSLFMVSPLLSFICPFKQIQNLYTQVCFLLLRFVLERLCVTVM
Summary of the method: as §1

[10] = biological target: T7, ELF3 (Homo sapiens, UniProt P78545 1-371)
T7 sequence: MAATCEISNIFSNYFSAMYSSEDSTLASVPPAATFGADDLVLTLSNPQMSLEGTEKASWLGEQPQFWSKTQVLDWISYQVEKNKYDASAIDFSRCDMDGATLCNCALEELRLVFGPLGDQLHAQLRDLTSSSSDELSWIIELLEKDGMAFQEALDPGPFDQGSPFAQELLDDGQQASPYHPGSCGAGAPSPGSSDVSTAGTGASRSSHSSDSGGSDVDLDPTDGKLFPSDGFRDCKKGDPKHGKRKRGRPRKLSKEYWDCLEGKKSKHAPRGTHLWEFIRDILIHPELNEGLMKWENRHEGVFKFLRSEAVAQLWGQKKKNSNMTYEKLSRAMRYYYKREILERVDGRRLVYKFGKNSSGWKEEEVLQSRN
Summary of the method: as §1

[11] = biological target: ETV1 (Homo sapiens, UniProt P50549 1-477)
Sequence of ETV1 (P50549 whole entry): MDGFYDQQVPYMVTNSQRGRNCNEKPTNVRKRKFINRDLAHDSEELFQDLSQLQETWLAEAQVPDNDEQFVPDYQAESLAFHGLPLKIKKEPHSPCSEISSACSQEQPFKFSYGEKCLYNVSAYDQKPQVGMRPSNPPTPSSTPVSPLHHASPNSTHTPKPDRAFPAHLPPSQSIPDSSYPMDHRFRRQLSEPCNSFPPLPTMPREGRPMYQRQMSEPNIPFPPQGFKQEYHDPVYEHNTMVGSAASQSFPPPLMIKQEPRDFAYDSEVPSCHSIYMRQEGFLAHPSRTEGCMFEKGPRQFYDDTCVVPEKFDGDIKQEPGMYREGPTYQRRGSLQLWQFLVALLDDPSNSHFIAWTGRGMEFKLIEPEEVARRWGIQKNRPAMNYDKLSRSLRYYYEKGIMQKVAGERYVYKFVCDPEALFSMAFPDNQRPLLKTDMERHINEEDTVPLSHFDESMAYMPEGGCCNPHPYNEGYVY
Summary of the method: as §1

[12] = biological target: T8, ERF (Homo sapiens, UniProt P50548 1-548)
T8 sequence: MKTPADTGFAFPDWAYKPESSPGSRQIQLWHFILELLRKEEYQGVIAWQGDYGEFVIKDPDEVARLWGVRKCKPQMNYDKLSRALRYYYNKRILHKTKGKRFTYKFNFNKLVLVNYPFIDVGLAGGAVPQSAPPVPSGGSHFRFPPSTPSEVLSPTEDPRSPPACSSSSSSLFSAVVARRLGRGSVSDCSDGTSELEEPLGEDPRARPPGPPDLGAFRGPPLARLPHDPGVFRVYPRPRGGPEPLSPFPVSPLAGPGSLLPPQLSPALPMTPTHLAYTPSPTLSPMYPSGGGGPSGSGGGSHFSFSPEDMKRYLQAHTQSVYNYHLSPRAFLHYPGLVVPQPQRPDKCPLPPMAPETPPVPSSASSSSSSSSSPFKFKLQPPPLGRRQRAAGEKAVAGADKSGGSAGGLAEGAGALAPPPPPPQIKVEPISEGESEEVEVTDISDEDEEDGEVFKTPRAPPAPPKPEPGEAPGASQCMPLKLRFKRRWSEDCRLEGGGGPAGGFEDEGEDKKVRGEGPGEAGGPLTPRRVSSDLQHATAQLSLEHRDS
Summary of the method: as §1

[13] = biological target: T9, ETV3L (Homo sapiens, UniProt Q6ZN32 1-361)
T9 sequence: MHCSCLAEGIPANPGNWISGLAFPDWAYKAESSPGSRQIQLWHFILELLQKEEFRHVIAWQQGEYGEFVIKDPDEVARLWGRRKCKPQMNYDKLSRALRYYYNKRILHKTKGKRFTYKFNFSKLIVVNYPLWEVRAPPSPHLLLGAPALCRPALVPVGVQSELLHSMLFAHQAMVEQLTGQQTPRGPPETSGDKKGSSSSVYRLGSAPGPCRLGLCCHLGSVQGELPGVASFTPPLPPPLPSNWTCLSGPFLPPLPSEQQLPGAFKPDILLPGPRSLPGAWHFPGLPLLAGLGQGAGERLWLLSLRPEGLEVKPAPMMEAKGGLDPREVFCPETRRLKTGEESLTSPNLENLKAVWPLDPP
Summary of the method: as §1

[14] = biological target: T10, ETS2 (Homo sapiens, UniProt P15036 1-469)
T10 sequence: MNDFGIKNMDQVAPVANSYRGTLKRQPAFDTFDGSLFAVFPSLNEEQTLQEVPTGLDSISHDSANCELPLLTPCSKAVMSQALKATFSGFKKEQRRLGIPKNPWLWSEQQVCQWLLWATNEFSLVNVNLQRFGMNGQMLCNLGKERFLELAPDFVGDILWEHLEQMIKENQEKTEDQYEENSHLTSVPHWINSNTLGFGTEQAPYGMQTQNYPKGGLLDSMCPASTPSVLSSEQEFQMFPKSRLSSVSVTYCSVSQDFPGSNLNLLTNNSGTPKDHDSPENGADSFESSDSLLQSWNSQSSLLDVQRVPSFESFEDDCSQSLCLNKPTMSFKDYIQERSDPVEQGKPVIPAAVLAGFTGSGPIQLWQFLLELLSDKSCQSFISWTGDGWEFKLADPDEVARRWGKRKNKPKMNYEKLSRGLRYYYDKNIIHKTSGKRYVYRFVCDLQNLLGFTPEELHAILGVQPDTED
Summary of the method: as §1

[15] = biological target: T11, SPDEF (Homo sapiens, UniProt O95238 1-335)
T11 sequence: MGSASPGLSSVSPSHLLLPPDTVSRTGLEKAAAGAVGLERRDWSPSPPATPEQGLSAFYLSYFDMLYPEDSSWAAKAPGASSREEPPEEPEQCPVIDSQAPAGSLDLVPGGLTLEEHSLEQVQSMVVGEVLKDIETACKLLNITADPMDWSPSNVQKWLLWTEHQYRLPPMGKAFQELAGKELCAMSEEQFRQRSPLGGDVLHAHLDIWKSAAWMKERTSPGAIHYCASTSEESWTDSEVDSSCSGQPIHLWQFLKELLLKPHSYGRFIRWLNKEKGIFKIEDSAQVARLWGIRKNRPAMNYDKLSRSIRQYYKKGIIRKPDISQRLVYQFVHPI
Summary of the method: as §1

[16] = biological target: T12, ETV7 (Homo sapiens, UniProt Q9Y603 1-341)
T12 sequence: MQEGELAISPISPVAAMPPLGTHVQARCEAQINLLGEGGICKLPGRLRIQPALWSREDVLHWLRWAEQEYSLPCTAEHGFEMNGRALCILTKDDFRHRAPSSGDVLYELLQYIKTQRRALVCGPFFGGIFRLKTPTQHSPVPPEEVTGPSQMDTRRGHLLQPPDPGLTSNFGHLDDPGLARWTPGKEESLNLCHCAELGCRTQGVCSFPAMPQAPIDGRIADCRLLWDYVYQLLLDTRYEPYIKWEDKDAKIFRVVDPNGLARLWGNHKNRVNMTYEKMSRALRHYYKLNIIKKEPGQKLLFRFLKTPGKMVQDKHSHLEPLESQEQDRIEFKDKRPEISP
Summary of the method: as §1

[17] = biological target: T13, ETV3 (Homo sapiens, UniProt P41162-2 1-143)
T13 sequence: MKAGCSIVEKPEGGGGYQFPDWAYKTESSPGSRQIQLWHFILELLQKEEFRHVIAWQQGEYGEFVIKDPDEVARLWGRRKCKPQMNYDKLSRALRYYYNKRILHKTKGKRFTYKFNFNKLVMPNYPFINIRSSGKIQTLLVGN
Summary of the method: as §1

[18] = biological target: ETV6 (Homo sapiens, UniProt P41212 1-452)
Sequence of ETV6 (P41212 whole entry): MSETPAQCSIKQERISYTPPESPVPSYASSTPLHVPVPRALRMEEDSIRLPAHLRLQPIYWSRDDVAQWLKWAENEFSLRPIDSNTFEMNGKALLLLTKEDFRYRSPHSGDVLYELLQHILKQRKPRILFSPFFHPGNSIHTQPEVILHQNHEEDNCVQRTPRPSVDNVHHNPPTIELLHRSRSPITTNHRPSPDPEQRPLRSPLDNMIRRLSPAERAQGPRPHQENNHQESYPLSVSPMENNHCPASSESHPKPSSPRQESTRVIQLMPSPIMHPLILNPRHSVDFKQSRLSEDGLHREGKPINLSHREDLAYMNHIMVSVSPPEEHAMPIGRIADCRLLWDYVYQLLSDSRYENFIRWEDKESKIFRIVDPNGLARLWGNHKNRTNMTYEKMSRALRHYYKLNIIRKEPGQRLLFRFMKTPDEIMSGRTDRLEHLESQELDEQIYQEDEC
Summary of the method: as §1

TTGCCA
binding signal [1]: 1.13 fold enrichment (6-mer frequency, TF over GST control)
binding signal [2]: 1.08 fold enrichment (6-mer frequency, TF over GST control)
binding signal [3]: 1.03 fold enrichment (6-mer frequency, TF over GST control)
binding signal [4]: 1.12 fold enrichment (6-mer frequency, TF over GST control)
binding signal [5]: 1.02 fold enrichment (6-mer frequency, TF over GST control)
binding signal [6]: 1.05 fold enrichment (6-mer frequency, TF over GST control)
binding signal [7]: 1.16 fold enrichment (6-mer frequency, TF over GST control)
binding signal [8]: 1.07 fold enrichment (6-mer frequency, TF over GST control)
binding signal [9]: 1.15 fold enrichment (6-mer frequency, TF over GST control)
binding signal [10]: 1.17 fold enrichment (6-mer frequency, TF over GST control)
binding signal [11]: 1.06 fold enrichment (6-mer frequency, TF over GST control)
binding signal [12]: 1.23 fold enrichment (6-mer frequency, TF over GST control)
binding signal [13]: 1 fold enrichment (6-mer frequency, TF over GST control)
binding signal [14]: 1.05 fold enrichment (6-mer frequency, TF over GST control)
binding signal [15]: 1.14 fold enrichment (6-mer frequency, TF over GST control)
binding signal [16]: 1.03 fold enrichment (6-mer frequency, TF over GST control)
binding signal [17]: 1.12 fold enrichment (6-mer frequency, TF over GST control)
binding signal [18]: 1.06 fold enrichment (6-mer frequency, TF over GST control)

— paper PMC7862700, “An all-to-all approach to the identification of sequence-specific readers for epigenetic DNA modifications on cytosine”
